Assay results published in the supplement of paper PMC10849652.
Targets with a hit are over-represented here; the source holds about 7,900 in all. About 0.6% of all pairs of compound and target were hits.

Key:
Test in all cases: log2 fold change, soluble protein after heating vs DMSO (PISA); higher = thermal stabilisation; K562 cells, 10 uM, 30 min; active = over 0.2 and 3.5 SD of the protein, either way, in both replicates (recomputed)
[1] = compound: CC1=C2C(=CC=C1)N=C(N(C2=O)C3=CC=CC=C3C)CN4C=NC5=C(N=CN=C54)N
Procedure, shortened: (§1)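 For each measurement, 10 μM compound was applied for 30 min to K562 cells at 2×10^6 cells/mL. Aliquots were heated for 3 min across 48°C-58°C, pooled, and extracted in PBS with 0.5% NP-40 at 4°C; the supernatant after 21,000xg for 90 min was soluble protein. This was quantified by TMTpro 16plex LC-MS/MS with channel sums equalised, and thermal stability was reported relative to control samples from duplicates, on a log2 fold-change scale.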

[2] = compound: CC1=C(SC2=C1C(=N[C@H](C3=NN=C(N32)C)CC(=O)N)C4=CC=C(C=C4)Cl)C
Procedure, shortened: as §1

[3] = compound: c1ccc([C@@H]2C[C@H]2NC2CCNCC2)cc1
Procedure, shortened: as §1

[4] = compound: Cc1sc2c(c1C)C(c1ccc(Cl)cc1)=N[C@@H](CC(=O)OC(C)(C)C)c1nnc(C)n1-2
Procedure, shortened: as §1

[5] = compound: C1=CC=C(C=C1)[C@H](COC2=CC3=C(C=C2)NC(=O)N3)NC(=O)C4=CC=CN(C4=O)CC5=CC(=C(C=C5)F)F
Procedure, shortened: as §1

Measured: log2 fold change

FAM135A (UniProt Q9P2D6)
inactive: [1] 0.106

DBNL (UniProt Q9UJU6)
inactive: [2] -0.04 | [3] -0.099

ELOVL7 (UniProt A1L3X0)
inactive: [2] 0.077 | [4] -0.066 | [3] -0.01

ELF1 (UniProt P32519)
Sequence of UniProt P32519 (P32519 whole entry, looked up): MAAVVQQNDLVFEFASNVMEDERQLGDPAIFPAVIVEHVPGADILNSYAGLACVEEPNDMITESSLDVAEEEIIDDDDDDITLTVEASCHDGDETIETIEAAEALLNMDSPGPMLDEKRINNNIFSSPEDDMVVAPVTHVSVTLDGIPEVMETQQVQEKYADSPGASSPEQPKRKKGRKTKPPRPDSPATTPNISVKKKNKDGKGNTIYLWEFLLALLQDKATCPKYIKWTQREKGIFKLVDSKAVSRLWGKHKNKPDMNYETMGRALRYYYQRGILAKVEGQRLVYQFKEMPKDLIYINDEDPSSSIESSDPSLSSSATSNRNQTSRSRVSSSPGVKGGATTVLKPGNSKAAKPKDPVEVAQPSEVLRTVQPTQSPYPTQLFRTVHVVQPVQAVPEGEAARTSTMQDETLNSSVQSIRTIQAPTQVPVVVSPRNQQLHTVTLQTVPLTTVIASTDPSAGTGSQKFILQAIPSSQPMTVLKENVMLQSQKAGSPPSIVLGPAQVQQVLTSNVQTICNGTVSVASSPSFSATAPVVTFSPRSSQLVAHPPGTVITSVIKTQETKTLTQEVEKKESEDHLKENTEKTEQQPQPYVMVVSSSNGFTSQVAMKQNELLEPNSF
inactive: [2] 0.008 | [4] 0.017 | [3] 0.007

F2RL3 (UniProt Q96RI0)
inactive: [2] 0.175 | [1] 0.06 | [4] -0.197 | [3] 0.032

DOP1A (UniProt Q5JWR5)
inactive: [5] 0.203 | [1] 0.049

DHRS13 (UniProt Q6UX07)
inactive: [2] 0.084 | [1] 0.099 | [4] 0.218 | [3] -0.14

FAM117B (UniProt Q6P1L5)
inactive: [2] 0.283 | [1] 0.116 | [4] -0.097 | [3] -0.024

ELAC1 (UniProt Q9H777)
inactive: [2] 0.123 | [1] 0.146 | [3] 0.059

DENND1A isoform 6 (UniProt Q8TEH3)
Sequence of UniProt Q8TEH3 (Q8TEH3 whole entry, looked up): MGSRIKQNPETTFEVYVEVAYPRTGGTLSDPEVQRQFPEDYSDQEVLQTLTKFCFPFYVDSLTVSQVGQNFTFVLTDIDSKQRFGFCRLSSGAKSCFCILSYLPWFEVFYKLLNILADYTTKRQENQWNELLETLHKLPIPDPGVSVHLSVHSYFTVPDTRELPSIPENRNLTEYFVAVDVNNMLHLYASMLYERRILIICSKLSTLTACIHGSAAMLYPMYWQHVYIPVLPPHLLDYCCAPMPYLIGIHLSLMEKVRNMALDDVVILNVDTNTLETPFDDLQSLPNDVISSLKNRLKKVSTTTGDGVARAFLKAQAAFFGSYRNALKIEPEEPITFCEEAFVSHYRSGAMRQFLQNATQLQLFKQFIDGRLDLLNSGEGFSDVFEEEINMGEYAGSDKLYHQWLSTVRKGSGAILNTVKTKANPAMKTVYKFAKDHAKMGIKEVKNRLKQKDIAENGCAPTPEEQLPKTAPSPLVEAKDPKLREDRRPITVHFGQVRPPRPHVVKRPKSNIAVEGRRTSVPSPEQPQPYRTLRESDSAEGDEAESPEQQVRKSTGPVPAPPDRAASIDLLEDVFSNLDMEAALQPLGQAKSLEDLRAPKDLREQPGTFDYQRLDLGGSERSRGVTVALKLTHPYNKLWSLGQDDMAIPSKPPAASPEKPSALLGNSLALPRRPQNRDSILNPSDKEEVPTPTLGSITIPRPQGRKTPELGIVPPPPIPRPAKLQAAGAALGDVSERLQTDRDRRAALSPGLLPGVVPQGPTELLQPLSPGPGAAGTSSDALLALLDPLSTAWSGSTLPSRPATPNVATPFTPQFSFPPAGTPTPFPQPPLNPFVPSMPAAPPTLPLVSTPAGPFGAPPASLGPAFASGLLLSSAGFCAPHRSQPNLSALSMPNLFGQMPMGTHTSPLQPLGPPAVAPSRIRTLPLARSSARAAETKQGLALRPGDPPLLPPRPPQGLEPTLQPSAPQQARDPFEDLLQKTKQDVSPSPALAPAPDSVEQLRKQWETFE
inactive: [5] 0.152 | [1] 0.146 | [4] 0.284

CWF19L2 (UniProt Q2TBE0)
inactive: [2] -0.169 | [4] 0.028 | [3] 0.135

CYB561A3 isoform 2 (UniProt Q8NBI2)
Sequence of UniProt Q8NBI2 (Q8NBI2 whole entry, looked up): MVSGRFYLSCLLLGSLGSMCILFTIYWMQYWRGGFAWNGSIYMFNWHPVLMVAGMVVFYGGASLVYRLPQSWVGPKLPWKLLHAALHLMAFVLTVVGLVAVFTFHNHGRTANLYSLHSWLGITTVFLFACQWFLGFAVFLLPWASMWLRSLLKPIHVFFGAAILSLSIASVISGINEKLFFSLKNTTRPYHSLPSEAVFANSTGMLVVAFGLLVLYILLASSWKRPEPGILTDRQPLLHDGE
inactive: [5] 0.033 | [2] -0.009 | [4] -0.075 | [3] 0.002

CTSS (UniProt P25774)
inactive: [2] -0.004 | [1] -0.033 | [4] -0.192 | [3] 0.037

EID1 (UniProt Q9Y6B2)
inactive: [4] -0.135

ERF (UniProt P50548)
inactive: [4] -0.515

EEF2K (UniProt O00418)
inactive: [2] 0.001 | [1] 0.145 | [3] -0.082

DDX27 (UniProt Q96GQ7)
inactive: [2] -0.197 | [1] -0.157 | [4] 0.12 | [3] -0.046

FAM207A (UniProt Q9NSI2)
inactive: [5] 0.107 | [1] 0.001 | [4] 0.021

DNAL1 (UniProt Q4LDG9)
inactive: [5] 0.146 | [2] 0.086 | [1] -0.264 | [3] 0.03

FADS1 (UniProt F5GYH4)
inactive: [5] -0.216 | [1] -0.02 | [4] -0.036

EDRF1 (UniProt Q3B7T1)
inactive: [5] 0.043 | [2] 0.245 | [3] -0.061

EIF2AK3 (UniProt Q9NZJ5)
inactive: [5] -0.473 | [2] -0.027 | [4] -0.196 | [3] 0.059

DNM2 isoform 4 (UniProt P50570)
inactive: [5] 0.015 | [2] 0.065 | [3] -0.022

ELMO1 (UniProt Q92556)
inactive: [5] -0.085 | [1] 0.026

DNAAF2 (UniProt Q9NVR5)
Sequence of UniProt Q9NVR5 (Q9NVR5 whole entry, looked up): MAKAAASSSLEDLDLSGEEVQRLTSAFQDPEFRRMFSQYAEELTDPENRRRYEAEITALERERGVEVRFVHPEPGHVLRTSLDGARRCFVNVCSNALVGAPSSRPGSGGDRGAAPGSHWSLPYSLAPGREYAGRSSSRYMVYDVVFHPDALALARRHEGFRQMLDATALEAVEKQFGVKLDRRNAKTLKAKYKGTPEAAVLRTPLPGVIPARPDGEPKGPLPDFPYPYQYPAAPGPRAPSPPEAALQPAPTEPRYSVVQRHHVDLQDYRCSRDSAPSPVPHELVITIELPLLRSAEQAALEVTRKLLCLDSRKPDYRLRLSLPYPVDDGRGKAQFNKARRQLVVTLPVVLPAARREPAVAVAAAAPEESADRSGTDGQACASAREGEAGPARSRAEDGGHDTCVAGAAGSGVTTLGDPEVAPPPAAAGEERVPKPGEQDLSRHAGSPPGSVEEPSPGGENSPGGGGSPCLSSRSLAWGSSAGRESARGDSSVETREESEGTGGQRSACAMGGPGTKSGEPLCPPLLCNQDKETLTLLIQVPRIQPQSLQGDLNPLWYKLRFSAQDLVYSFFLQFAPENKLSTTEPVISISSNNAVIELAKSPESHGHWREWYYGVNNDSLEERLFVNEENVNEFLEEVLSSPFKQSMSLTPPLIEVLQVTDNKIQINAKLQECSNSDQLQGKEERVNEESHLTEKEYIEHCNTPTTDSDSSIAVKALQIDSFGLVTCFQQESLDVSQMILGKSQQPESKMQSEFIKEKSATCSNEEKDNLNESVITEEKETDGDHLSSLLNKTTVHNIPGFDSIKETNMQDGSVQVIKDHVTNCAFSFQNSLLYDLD
inactive: [5] 0.039 | [2] 0.02 | [1] -0.013 | [4] -0.003 | [3] 0.002

EIF4G1 (UniProt Q04637)
Sequence of UniProt Q04637 (Q04637 whole entry, looked up): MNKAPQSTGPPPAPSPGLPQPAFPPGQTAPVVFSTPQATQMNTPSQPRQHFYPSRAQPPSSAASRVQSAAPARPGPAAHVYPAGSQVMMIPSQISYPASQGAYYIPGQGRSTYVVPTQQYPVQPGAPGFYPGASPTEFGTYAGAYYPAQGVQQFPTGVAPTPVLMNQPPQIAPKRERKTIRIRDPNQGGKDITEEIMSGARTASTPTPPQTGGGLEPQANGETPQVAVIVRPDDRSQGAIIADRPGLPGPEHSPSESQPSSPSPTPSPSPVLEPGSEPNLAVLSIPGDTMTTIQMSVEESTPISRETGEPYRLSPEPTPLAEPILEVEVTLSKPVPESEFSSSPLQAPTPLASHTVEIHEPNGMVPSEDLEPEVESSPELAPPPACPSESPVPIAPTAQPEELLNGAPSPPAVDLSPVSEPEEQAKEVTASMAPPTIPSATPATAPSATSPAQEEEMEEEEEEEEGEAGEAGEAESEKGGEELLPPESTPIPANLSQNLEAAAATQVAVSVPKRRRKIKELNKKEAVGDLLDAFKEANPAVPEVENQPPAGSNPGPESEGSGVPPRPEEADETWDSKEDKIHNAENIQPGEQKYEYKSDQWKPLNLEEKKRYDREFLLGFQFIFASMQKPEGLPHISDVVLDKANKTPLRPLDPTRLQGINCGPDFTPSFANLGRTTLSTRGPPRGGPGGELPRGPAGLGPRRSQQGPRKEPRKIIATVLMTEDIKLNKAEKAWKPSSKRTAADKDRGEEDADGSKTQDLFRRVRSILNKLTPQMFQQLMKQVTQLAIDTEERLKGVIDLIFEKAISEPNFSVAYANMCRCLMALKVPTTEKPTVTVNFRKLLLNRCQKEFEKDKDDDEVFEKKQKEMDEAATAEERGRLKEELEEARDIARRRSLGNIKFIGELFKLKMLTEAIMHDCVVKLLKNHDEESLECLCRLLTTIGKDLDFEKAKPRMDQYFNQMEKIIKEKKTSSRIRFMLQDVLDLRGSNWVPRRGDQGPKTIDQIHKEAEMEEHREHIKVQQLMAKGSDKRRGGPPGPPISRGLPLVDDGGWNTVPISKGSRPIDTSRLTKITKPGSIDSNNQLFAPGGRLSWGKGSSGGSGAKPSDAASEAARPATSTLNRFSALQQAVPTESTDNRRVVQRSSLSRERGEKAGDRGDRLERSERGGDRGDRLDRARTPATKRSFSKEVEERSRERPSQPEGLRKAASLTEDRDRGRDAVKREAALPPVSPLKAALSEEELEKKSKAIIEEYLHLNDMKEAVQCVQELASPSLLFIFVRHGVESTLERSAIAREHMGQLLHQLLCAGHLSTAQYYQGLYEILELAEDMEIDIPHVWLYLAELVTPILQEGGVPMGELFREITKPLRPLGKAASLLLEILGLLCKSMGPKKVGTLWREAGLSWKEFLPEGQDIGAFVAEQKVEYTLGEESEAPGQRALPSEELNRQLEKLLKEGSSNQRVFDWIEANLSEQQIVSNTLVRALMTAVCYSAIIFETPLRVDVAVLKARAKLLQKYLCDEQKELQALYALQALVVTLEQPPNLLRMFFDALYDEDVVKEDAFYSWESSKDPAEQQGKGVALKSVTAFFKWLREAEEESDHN
inactive: [2] -0.032 | [1] 0.011 | [4] 0.098 | [3] -0.028

DYNC1I2 isoform 2 (UniProt Q13409)
Sequence of UniProt Q13409 (Q13409 whole entry, looked up): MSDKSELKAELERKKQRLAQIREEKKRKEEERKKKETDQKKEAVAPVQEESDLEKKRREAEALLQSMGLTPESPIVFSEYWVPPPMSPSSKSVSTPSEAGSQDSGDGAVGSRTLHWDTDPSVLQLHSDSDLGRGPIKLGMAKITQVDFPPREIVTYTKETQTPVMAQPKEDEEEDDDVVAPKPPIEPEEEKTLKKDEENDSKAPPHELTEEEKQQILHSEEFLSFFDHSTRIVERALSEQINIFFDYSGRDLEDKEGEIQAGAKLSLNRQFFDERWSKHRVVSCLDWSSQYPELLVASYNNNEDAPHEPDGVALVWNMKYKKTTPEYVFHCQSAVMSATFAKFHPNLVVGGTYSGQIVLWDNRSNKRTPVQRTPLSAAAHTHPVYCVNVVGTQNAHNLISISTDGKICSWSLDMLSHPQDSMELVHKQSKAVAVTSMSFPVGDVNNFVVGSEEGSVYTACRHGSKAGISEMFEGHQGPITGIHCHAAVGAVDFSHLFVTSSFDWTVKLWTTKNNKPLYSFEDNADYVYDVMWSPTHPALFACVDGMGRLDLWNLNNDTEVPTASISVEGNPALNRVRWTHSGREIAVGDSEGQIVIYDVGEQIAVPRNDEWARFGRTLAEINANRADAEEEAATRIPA
inactive: [5] 0.028 | [2] -0.059 | [4] -0.068 | [3] 0.14

DDX11 (UniProt Q96FC9)
inactive: [5] -0.068 | [1] 0.335 | [4] 0.059
